Where “and” joins values, the source holds several entries; their conditions need not be identical. Equal values may be shown once. Records with an inconclusive call do not appear. The source holds several records for some structures; these can differ, active in one and inactive in another. Calls of active or inactive are those of the source. Unless noted, calls follow the shape of the dose curve; as a rule, active = well fitted curve in the direction sought with a large enough effect in the repeat runs; inconclusive = weak or mixed curves; inactive = no such curve, though single readings can be large; an effect the other way counts as inactive or inconclusive.
Key:
[1] = qHTS assay to identify small molecule agonists of the androgen receptor (AR) signaling pathway in the presence of an antagonist - cell viability counter screen (AID 1259379); also: nearly all actives have a fitted effect of over 25% in size; also: potency is read from the fitted curve at half-maximal effect
How it was run: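 Cytotoxicity is assessed by CellTiter-Fluor in MDA-kb2 cells carrying an MMTV-driven luciferase reporter. Cells receive 3.0uM nilutamide plus compounds at 15 concentrations and incubate 16 hr at 37C without CO2 before fluorescence reading.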

[2] = qHTS assay to identify small molecule agonists of the estrogen receptor beta (ER-beta) signaling pathway - cell viability counter screen (AID 1259380); also: nearly all actives have a fitted effect of over 30% in size; also: potency is read from the fitted curve at half-maximal effect
How it was run: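 Cytotoxicity is measured in parallel with the reporter screen: after 16 hr compound exposure at 37C and a 2 hr LiveBLAzer step, CellTiter-Glo is added to the same ER-beta-UAS-bla HEK293T wells and luminescence read after 30 min.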

[3] = molecular target: Androgen receptor (Homo sapiens) (UniProt P10275); test: qHTS assay to identify small molecule agonists of the androgen receptor (AR) signaling pathway in the presence of an antagonist (AID 1259381; calls by dose curve; also: nearly all actives have a fitted effect of over 15% in size)
How it was run: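 Agonist-mode confirmation screen: human MDA-kb2 cells stably expressing luciferase under an MMTV promoter bearing AR and GR response elements, co-treated with 3.0uM nilutamide (final). Luminescence measured after 16hr compound incubation.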

[4] = qHTS assay to identify small molecule antagonists of the estrogen receptor beta (ER-beta) signaling pathway - cell viability counter screen (AID 1259382);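 also: HEK293T cells carrying ER-beta-UAS-bla reporter stimulated with estradiol; series mostly up to about 92 µM; nearly all actives have a fitted effect of over 55% in size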
How it was run: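 Cytotoxicity counter screen multiplexed with the beta-lactamase antagonist assay: GripTite HEK293T ER-beta-bla cells were treated 16 hr with test chemicals in the presence of 1nM 17-beta-estradiol, and viability was measured by CellTiter-Glo.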

[5] = molecular target: Estrogen receptor (Homo sapiens) (UniProt P03372); test: qHTS assay to identify small molecule agonists of the estrogen receptor alpha (ER-alpha) signaling pathway in the presence of an antagonist (AID 1259383; calls by dose curve; also: top concentration of the series differs between compounds; nearly all actives have a fitted effect of over 15% in size)
How it was run: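 Agonist-mode confirmation in the presence of the ER antagonist ICI-182,780 at 10.0nM final. Breast-derived VM7Luc4E2 reporter cells were exposed to compounds for 22hr, and ERE-driven luciferase was quantified by luminescence.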

[6] = qHTS assay to identify small molecule agonists or antagonists of the thyroid stimulating hormone receptor (TSHR) signaling pathway - wild type cell line counter screen (AID 1259384; calls by dose curve)
How it was run: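 Counter screen in untransfected Hek293: compounds (15-point titration, triplicate) plus phosphodiesterase inhibitor Ro20-1724 added after 18 h plating; 30 min RT. Intracellular cAMP via competitive d2/cryptate immunoassay, 1 h incubation.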

[7] = molecular target: Thyrotropin receptor (Homo sapiens) (UniProt P16473); test: qHTS assay to identify small molecule antagonists of the thyroid stimulating hormone receptor (TSHR) signaling pathway (AID 1259385; calls by dose curve; also: nearly all actives have a fitted effect of over 20% in size)
How it was run: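 Antagonist mode: compound-treated TSHR-expressing HEK293 cells were stimulated with 1.5 ng/mL TSH (final) in presence of Ro20-1724 for 30 min at RT. HTRF cAMP detection after 1 h; each compound tested at 15 concentrations, triplicate.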

[8] = qHTS assay to identify small molecule agonists of the estrogen receptor alpha (ER-alpha) signaling pathway in the presence of an antagonist - cell viability counter screen (AID 1259386);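 also: series mostly up to about 92 µM; cells exposed to compounds for 22 h at 37 °C before the viability read; nearly all actives have a fitted effect of over 30% in size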
How it was run: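 Cytotoxicity was measured in parallel with the ERE-luciferase agonist screen, in the same wells. The cells were VM7Luc4E2, which endogenously express ER-alpha, and treatment was with compounds plus 10.0nM ICI-182,780 for 22hr.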

[9] = molecular target: Progesterone receptor (Homo sapiens) (UniProt P06401); test: qHTS assay to identify small molecule agonists of the progesterone receptor (PR) signaling pathway (AID 1346784; calls by dose curve; also: nearly all actives have a fitted effect of over 30% in size)
How it was run: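 Cells (PR-UAS-bla HEK 293T, GripTite) were plated in assay medium containing 2% charcoal-stripped FBS and incubated 6 hr. Test compounds in DMSO were added for 16 hr at 37C. FRET substrate was then loaded for 2 hr at room temperature before fluorescence reading.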

[10] = molecular target: Progesterone receptor (Homo sapiens) (UniProt P06401); test: qHTS assay to identify small molecule antagonists of the progesterone receptor (PR) signaling pathway (AID 1346795; active = well fitted inhibition curve with a large enough effect in the signal ratio in the repeat runs, not every such curve was filed as active; the % refers to the signal ratio; also: potency is read from the fitted curve at half-maximal effect)
How it was run: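 Antagonist mode: compounds tested against 1 nM (final) promegestone stimulation in HEK293T cells expressing PR-UAS-bla reporter, 16 hr at 37C, 5% CO2; beta-lactamase activity detected via B/G FRET substrate after 2 hr at room temperature.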

[11] = qHTS assay to identify small molecule antagonists of the progesterone receptor (PR) signaling pathway - cell viability counter screen (AID 1346798); also: series mostly up to about 92 µM; nearly all actives have a fitted effect of over 50% in size
How it was run: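 Counter screen for cytotoxicity: viability of PR-UAS-bla HEK293T cells was measured with CellTiter-Glo luminescence following 16 hr compound exposure in the presence of R5020.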

[12] = qHTS assay to identify small molecule agonists of the progesterone receptor (PR) signaling pathway - cell viability counter screen (AID 1346799; calls by dose curve; also: nearly all actives have a fitted effect of over 45% in size; also: potency is read from the fitted curve at half-maximal effect)
How it was run: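 Cells (PR-UAS-bla HEK293T) are plated at 3,000/well in 2% charcoal-stripped FBS medium, rested 6 hr, dosed and incubated 16 hr at 37C. CellTiter-Glo is then added and luminescence measured after 30 min at room temperature.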

[13] = qHTS assay to identify small molecule antagonists of the TGF-beta/Smad signaling pathway - cell viability counter screen (AID 1346824); also: nearly all actives have a fitted effect of over 50% in size
How it was run: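 Cytotoxicity counter-screen run in the same wells as the beta-lactamase Smad reporter read: CellTiter-Glo luminescence after 30 min at room temperature. HEK 293T SBE-bla cells had 5 hr compound exposure at 37 C with TGF-beta1 (0.25 ng/mL stock).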

[14] = qHTS assay to identify small molecule agonists of the TGF-beta/Smad signaling pathway - cell viability counter screen (AID 1346829); also: top concentration of the series differs between compounds; nearly all actives have a fitted effect of over 45% in size
How it was run: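 Cytotoxicity counter screen: CellTiter-Glo luminescence (30 min, room temperature) measured in the SBE-bla HEK 293T reporter wells after 5 hr compound treatment at 37 C and the 2 hr substrate step.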

[15] = qHTS assay to identify small molecule agonists of the TGF-beta/Smad signaling pathway (AID 1346859; active = well fitted activation curve with a large enough effect in the signal ratio in the repeat runs, not every such curve was filed as active; the % refers to the signal ratio; also: series mostly up to about 77 µM)
How it was run: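 Reporter line: HEK 293T with stably integrated SBE-controlled beta-lactamase. Compound exposure lasts 5 hr at 37 C and 5% CO2; substrate loading follows for 2 hr at room temperature, with emission read at 460 and 530 nm.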

[16] = Human pregnane X receptor (PXR) small molecule agonists, qHTS cell viability counter screen (AID 1346977); also: nearly all actives have a fitted effect of over 50% in size
How it was run: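 Cytotoxicity counter screen run in the same wells as the PXR luciferase assay, using PXR-Luc HepG2 cells in charcoal-stripped serum medium. Viability: CellTiter-Fluor fluorescence after 24hr compound treatment.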

[17] = molecular target: Thyrotropin-releasing hormone receptor (Homo sapiens) (UniProt P34981); test: qHTS assay to identify small molecule antagonists of the thyrotropin-releasing hormone receptor (TRHR) signaling pathway (AID 1346877; active = well fitted inhibition curve with a large enough effect in the repeat runs, not every such curve was filed as active; also: potency is read from the fitted curve at half-maximal effect)
How it was run: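 Antagonism is measured as suppression of the calcium response to 1 nM TRH in TRHR-HEK293 cells that have been dye-loaded for 2 h at 37 °C after overnight plating. Each compound is tested at 15 concentrations in triplicate.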

[18] = molecular target: Thyrotropin-releasing hormone receptor (Homo sapiens) (UniProt P34981); test: qHTS assay to identify small molecule agonists of the thyrotropin-releasing hormone receptor (TRHR) signaling pathway (AID 1346891; calls by dose curve; also: potency is read from the fitted curve at half-maximal effect;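 as to activation: HEK293 cells expressing TRHR with calcium dye readout; series mostly up to about 58 µM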)
How it was run: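 Cells: TRHR-Hek293, seeded and incubated 18 h. Dye loading: 2 h at 37 °C. Compound added from DMSO stock by pin tool. Read-out: kinetic calcium fluorescence over 3 min.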

Measured: Potency

Sequence of Thyrotropin-releasing hormone receptor (Homo sapiens) (P34981 whole entry, looked up): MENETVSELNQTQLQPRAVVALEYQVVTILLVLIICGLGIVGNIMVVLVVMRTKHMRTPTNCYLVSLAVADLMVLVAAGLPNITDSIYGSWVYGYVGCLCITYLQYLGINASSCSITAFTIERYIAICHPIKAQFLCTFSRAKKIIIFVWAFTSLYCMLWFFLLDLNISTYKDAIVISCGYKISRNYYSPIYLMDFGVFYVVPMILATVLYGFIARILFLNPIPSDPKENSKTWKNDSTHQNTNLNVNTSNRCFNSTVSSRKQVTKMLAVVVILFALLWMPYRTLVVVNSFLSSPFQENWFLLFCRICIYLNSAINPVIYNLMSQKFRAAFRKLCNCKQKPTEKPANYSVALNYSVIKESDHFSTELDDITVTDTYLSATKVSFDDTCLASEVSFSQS
Sequence of Estrogen receptor (Homo sapiens) (P03372 whole entry, looked up): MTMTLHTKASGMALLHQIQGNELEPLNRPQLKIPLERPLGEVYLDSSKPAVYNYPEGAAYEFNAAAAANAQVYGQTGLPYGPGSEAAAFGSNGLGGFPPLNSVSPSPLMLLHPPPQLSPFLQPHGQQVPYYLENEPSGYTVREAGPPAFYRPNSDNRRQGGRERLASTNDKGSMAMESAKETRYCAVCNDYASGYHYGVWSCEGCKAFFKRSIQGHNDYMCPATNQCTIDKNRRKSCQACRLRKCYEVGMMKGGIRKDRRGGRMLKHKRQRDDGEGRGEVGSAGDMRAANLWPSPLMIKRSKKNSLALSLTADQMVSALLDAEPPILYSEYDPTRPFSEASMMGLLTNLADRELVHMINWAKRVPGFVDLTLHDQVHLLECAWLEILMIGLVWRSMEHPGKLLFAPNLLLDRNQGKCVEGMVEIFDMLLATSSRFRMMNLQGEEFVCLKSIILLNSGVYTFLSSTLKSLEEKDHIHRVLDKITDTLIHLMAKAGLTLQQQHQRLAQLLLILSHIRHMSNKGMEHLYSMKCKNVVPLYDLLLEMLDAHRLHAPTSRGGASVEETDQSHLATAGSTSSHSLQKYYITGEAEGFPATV
Sequence of Progesterone receptor (Homo sapiens) (P06401 whole entry, looked up): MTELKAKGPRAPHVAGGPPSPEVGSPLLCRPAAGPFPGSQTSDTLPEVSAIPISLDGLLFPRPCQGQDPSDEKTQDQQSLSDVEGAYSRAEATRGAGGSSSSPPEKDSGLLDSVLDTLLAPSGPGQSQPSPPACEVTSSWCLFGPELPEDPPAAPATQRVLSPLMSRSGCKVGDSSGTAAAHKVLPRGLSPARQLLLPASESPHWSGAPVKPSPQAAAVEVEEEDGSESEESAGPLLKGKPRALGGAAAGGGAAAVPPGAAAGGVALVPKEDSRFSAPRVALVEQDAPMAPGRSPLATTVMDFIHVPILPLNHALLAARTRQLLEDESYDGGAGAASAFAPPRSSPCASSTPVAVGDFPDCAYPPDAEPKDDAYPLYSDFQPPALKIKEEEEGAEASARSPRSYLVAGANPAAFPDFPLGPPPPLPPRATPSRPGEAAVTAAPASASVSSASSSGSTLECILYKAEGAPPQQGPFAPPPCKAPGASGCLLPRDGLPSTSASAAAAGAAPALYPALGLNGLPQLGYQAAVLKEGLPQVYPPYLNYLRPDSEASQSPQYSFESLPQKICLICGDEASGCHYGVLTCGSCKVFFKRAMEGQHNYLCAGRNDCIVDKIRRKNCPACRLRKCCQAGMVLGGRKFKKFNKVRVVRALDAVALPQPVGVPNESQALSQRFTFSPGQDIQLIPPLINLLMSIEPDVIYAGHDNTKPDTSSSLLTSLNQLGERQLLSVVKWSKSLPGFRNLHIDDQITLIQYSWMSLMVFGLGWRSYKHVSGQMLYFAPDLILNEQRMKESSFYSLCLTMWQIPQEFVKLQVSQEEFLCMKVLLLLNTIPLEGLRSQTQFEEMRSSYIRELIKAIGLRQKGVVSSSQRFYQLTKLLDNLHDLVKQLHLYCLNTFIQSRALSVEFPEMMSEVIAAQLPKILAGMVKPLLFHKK
Sequence of Thyrotropin receptor (Homo sapiens) (P16473 whole entry, looked up): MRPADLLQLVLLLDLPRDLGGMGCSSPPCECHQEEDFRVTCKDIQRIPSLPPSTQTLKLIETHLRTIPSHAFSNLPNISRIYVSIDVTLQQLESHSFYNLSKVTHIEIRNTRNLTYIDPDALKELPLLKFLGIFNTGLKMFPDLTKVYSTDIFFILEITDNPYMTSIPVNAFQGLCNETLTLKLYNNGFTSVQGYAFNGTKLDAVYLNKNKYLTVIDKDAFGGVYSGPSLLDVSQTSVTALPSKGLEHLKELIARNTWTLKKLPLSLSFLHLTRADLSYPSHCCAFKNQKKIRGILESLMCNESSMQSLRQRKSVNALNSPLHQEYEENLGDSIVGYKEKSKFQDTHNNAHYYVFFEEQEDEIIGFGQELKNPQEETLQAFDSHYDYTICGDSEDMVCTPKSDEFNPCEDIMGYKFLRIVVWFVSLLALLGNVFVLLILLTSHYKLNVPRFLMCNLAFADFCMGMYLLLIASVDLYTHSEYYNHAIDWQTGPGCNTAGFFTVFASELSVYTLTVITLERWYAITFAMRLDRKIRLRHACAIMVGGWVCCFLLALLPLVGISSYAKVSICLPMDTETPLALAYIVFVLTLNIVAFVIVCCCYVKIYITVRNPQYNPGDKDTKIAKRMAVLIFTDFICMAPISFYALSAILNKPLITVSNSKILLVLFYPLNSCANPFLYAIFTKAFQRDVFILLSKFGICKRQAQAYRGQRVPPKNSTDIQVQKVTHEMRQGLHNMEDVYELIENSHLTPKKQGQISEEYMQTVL
Sequence of Androgen receptor (Homo sapiens) (P10275 whole entry, looked up): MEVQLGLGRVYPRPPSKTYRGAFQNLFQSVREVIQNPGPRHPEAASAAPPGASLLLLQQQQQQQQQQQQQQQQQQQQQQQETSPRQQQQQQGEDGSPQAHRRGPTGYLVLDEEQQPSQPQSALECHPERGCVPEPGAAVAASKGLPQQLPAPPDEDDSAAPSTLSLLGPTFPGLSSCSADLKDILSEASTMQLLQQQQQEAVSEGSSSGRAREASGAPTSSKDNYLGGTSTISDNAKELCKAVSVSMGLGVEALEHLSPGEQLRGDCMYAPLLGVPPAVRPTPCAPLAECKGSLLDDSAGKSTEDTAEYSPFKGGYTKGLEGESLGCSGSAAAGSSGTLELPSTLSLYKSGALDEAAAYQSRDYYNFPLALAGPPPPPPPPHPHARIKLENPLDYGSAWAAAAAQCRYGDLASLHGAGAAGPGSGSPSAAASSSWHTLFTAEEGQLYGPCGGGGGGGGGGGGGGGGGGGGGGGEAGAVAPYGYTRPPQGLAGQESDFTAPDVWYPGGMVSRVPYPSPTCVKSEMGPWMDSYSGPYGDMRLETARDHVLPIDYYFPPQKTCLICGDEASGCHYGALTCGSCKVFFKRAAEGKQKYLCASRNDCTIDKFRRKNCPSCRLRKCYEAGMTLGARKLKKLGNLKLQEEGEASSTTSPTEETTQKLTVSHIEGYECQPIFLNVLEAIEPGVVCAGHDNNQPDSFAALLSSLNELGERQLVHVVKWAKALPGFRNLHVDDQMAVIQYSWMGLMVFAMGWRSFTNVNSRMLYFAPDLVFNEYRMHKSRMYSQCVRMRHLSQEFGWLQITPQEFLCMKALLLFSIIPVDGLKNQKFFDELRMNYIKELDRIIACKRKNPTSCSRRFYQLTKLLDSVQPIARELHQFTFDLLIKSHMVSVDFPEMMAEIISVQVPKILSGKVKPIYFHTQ

COc1cc(C(=S)N2CCOCC2)ccc1O
not listed: [17] | [18]
inactive: all other assays above

CC(COc1ccccc1)N(CCCl)Cc1ccccc1 (stereo unspecified)
active: [1] 55 µM and 61.1 µM | [2] 54.5 µM | [10] 30.6 µM and 26.6 µM
not listed: [3] | [5] | [11] | [17] | [18]
inactive: all other assays above

O=C1OC2(c3ccc(O)cc3Oc3cc(O)ccc32)c2ccccc21
active: [17] 536 nM and 3.7 µM | [18] 155 nM and 1.69 µM
inactive: [2] | [4] | [5] | [7] | [11] | [12] | [13]

CNC1(C)C2CCC(C2)C1(C)C (stereo unspecified)
not listed: [3] | [5] | [7] | [8]
inactive: all other assays above

O=C1CC2(CCCC2)CC(=O)N1CCCCN1CCN(c2ncccn2)CC1
5.45 µM (active) and inactive: [12]
not listed: [2] | [3] | [5] | [11]
inactive: all other assays above

From PubChem BioAssay (Tox21)
